Here are results for 19 molecules from PubChem BioAssay (EPA / NIEHS).

Calls of active or inactive are those of the source. The calls were made as follows: active = hit-call score of the fitted dose curve at least 0.9, where 1 is the maximum; inactive = score below 0.9.

One assay can be described thus: CCTE_Shafer_MEA_dev_inter_network_spike_interval_mean: CCTE's Neural Network Formation Assay for Mean Inter-network Spike Interval, Shafer Lab (AID 2284047). In short, it runs like this: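 Primary rat cortical neurons on PEI-coated 48-well MEAs (16 electrodes/well) were exposed from plating day 0 to DIV 12, with dosing renewed at DIV 5 and 9. Recordings at DIV 5, 7, 9, 12 were collapsed by trapezoidal AUC, loss-of-signal fit vs DMSO.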
With `O=S(=O)(O)CCC(F)(F)C(F)(F)C(F)(F)C(F)(F)C(F)(F)C(F)(F)C(F)(F)C(F)(F)F`, the molecule was classed as inactive.
As for `NC(=O)C(F)(F)C(F)(F)C(F)(F)F`, the outcome was inactive.
Same read-out and setting: with `O=S(=O)(O)CCC(F)(F)C(F)(F)C(F)(F)C(F)(F)F` the entry was “inactive”; with `CNS(=O)(=O)C(F)(F)C(F)(F)C(F)(F)C(F)(F)C(F)(F)C(F)(F)C(F)(F)C(F)(F)F`, “inactive”.
With `C=CC(=O)OCC(F)(F)C(F)(F)C(F)(F)COC(=O)C=C`, the molecule was called inactive.
Same read-out and setting: with `OC(O)C(F)(F)C(F)(F)F` the entry was “inactive”; with `OCC(F)(F)C(F)(F)C(F)(F)C(F)(F)C(F)(F)C(F)(F)C(F)(F)C(F)(F)CO`, “inactive”.
As to `NC(=O)C(F)(F)C(F)(F)C(F)(F)C(F)(F)C(N)=O`, the call was inactive.
As to `CCN(CCO)S(=O)(=O)C(F)(F)C(F)(F)C(F)(F)C(F)(F)C(F)(F)C(F)(F)C(F)(F)C(F)(F)F`, the call was inactive.
On the same count and under the same terms, the same measure for `C=CC(=O)OCCC(F)(F)C(F)(F)C(F)(F)C(F)(F)F`: “inactive”.
The same measure, in the same setting: the same measure for `OCC(O)CC(F)(F)C(F)(F)C(F)(F)C(F)(F)F` (stereo not drawn): “inactive”; for `O=C(O)C(F)(F)C(F)(F)C(F)(F)OC(F)(F)F`: “inactive”.
In the case of `OCC(F)(F)C(F)(F)C(F)(F)CO`, the result was inactive.
Take `FC(F)(F)C(F)(F)C(F)(F)C(F)(F)C(F)(F)C(F)(F)C(F)(F)CCI`: the molecule was classed as inactive.
`NC(=O)C(F)(F)C(F)(F)C(F)(F)C(F)F`: the molecule was called inactive.
On to `CO[Si](C)(CCC(F)(F)C(F)(F)C(F)(F)C(F)(F)C(F)(F)C(F)(F)F)OC`, for which the molecule was called inactive.
As for `NC(O)(C(F)(F)F)C(F)(F)F`, the molecule was classed as inactive.
As to `OCCCCC(F)(F)C(F)(F)C(F)(F)C(F)(F)F`, the result was inactive.
Consider `OCC(F)(F)C(F)(F)C(F)(F)C(F)(F)C(F)(F)C(F)(F)CO`, for which the outcome was inactive.

The nature of another assay: CCTE_Shafer_MEA_dev_network_spike_number: CCTE's Neural Network Formation Assay for Number of Network Spikes, Shafer Lab (AID 2284048).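 Also: synchronized bursts across electrodes counted on days 5 7 9 12 and integrated as AUC.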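 As to AC50: fit as a loss of signal meaning fewer network spikes than DMSO.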 Put shortly:
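Developing networks of primary rat cortical neurons are treated over 12 days starting at plating, with media and compound fully replaced on DIV 5 and 9. Network spike counts from four recording days are integrated as trapezoidal AUC.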
Regarding `O=S(=O)(O)CCC(F)(F)C(F)(F)C(F)(F)C(F)(F)C(F)(F)C(F)(F)C(F)(F)C(F)(F)F`, the molecule was classed as inactive.
On the same count and under the same terms, with `NC(=O)C(F)(F)C(F)(F)C(F)(F)F` the entry was “inactive”.
With `O=S(=O)(O)CCC(F)(F)C(F)(F)C(F)(F)C(F)(F)F`, the molecule was classed as inactive.
On to `CNS(=O)(=O)C(F)(F)C(F)(F)C(F)(F)C(F)(F)C(F)(F)C(F)(F)C(F)(F)C(F)(F)F`, for which the result was inactive.
Consider `C=CC(=O)OCC(F)(F)C(F)(F)C(F)(F)COC(=O)C=C`, for which the AC50 – broadly, the concentration at which the activity in the assay is half-maximal – was 1.18 µM (active).
On to `OC(O)C(F)(F)C(F)(F)F`, for which the molecule was called inactive.
With `OCC(F)(F)C(F)(F)C(F)(F)C(F)(F)C(F)(F)C(F)(F)C(F)(F)C(F)(F)CO`, the molecule was classed as inactive.
On the same count and under the same terms, the same measure for `NC(=O)C(F)(F)C(F)(F)C(F)(F)C(F)(F)C(N)=O`: “inactive”; for `CCN(CCO)S(=O)(=O)C(F)(F)C(F)(F)C(F)(F)C(F)(F)C(F)(F)C(F)(F)C(F)(F)C(F)(F)F`: “inactive”; for `C=CC(=O)OCCC(F)(F)C(F)(F)C(F)(F)C(F)(F)F`: “inactive”.
The same measure, in the same setting: the same measure for `OCC(O)CC(F)(F)C(F)(F)C(F)(F)C(F)(F)F` (stereo not drawn): “inactive”; for `O=C(O)C(F)(F)C(F)(F)C(F)(F)OC(F)(F)F`: “inactive”.
On the same count and under the same terms, the same measure for `OCC(F)(F)C(F)(F)C(F)(F)CO`: “inactive”; for `FC(F)(F)C(F)(F)C(F)(F)C(F)(F)C(F)(F)C(F)(F)C(F)(F)CCI`: “inactive”.
Regarding `NC(=O)C(F)(F)C(F)(F)C(F)(F)C(F)F`, the result was inactive.
On the same count and under the same terms, with `CO[Si](C)(CCC(F)(F)C(F)(F)C(F)(F)C(F)(F)C(F)(F)C(F)(F)F)OC` the entry was “inactive”.
Consider `NC(O)(C(F)(F)F)C(F)(F)F`, for which the molecule was classed as inactive.
Same read-out and setting: the same measure for `OCCCCC(F)(F)C(F)(F)C(F)(F)C(F)(F)F`: “inactive”; for `OCC(F)(F)C(F)(F)C(F)(F)C(F)(F)C(F)(F)C(F)(F)CO`: “inactive”.
